{
  "source": "PubChem BioAssay (EPA / NIEHS)",
  "note": "Inconclusive results are not listed. Activity calls are given as the source filed them. How the source made its calls: active means hit-call score of the fitted dose curve at least 0.9, where 1 is the maximum; inconclusive means response in the unintended direction; inactive means score below 0.9.",
  "data": [
    {"target": "human RAR-related Orphan Receptor gamma (RORg), RORC (gene 6097) (UniProt P51449)", "sequence (P51449 whole entry, looked up)": "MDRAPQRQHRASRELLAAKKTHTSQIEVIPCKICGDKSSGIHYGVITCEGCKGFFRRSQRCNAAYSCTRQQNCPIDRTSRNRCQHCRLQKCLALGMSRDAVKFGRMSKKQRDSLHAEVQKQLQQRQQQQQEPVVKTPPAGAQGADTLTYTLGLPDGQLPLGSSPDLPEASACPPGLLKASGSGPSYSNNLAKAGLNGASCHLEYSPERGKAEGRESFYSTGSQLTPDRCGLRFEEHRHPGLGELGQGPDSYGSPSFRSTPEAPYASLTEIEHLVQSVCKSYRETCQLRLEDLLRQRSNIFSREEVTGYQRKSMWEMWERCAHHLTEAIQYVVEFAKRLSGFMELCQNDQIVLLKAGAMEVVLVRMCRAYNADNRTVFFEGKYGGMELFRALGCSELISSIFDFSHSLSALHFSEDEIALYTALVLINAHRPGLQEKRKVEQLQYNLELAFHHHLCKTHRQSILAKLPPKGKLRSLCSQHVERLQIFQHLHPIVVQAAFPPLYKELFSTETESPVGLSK", "assay": "ATG_RORg_TRANS: Attagene TRANS-FACTORIAL HepG2 Assay for human RAR-related Orphan Receptor gamma (RORg) (AID 2283011)", "experimental": "ATG_TRANS is a cell-based, multiplexed-readout assay that uses HepG2, a human liver cell line, with measurements taken at 24 hours after chemical dosing in a 24-well plate.ATG_RORg_TRANS is one of 30 assay component(s) measured or calculated from the ATG_TRANS assay. It is designed to make measurements of mRNA induction, a form of inducible reporter, as detected with fluorescence intensity signals by Reverse transcription polymerase chain reaction (RT-PCR) and Capillary electrophoresis technology.Data from the assay component ATG_RORg_TRANS was analyzed into 1 assay endpoint. This assay endpoint, ATG_RORg_TRANS, was analyzed in the positive analysis fitting direction relative to DMSO as the negative control and baseline of activity. Using a type of inducible reporter, measures of mRNA for gain-of-signal activity can be used to understand the reporter gene at the transcription factor-level as they relate to the gene RORC. Furthermore, this assay endpoint can be referred to as a primary readout, because this assay has produced multiple assay endpoints where this one serves a reporter gene function. To generalize the intended target to other relatable targets, this assay endpoint is annotated to the nuclear receptor intended target family, where the subfamily is orphan.\nHuman liver HepG2 cells are transiently transfected with multiple reporter transcription units (MRTUs) in 6-well plates using FuGene 6 reagent (Roche; 3 ml FuGene/1 mg DNA). The MRTU constructs are regulated by a cis-regulating element (promoter). […] A major difference between the CIS and TRANS system is that in CIS activities of endogenous TFs are measured, whereas the TRANS assay evaluates changes in activities of exogenous, chimeric NR-Gal4 proteins. […] At the end of 24 hour incubation, total RNA was isolated using TriZol reagent (Invitrogen). The isolated RNA is then reverse-transcribed using oligo(dT) primer and Mo-MLV reverse transcriptase (Invitrogen) with DNAse I (Ambion) treatment for 30 min. The one-tenth of the produced cDNA was amplified by PCR using Taq DNA polymerase (Invitrogen) and two reporter sequence-specific primers. The PCR products were fluorescently labeled by primer extension with 6-arboxyfluorescein (6-FAM) 5'-labeled reporter sequence-specific primer (2 min at 95 C, 20 s at 68 C and 10 min at 72 C) and these products were digested with 5U of HpaI (New England Biolabs) for 2h at 37 C. The fragments were purified using Qiaquick PCR columns (Qiagen), analyzed on an ABI 3130xL genetic analyzer (Applied Biosystems) with peak positions identified by using a set of X-rhodamine (ROX)-labeled MapMarker1000 molecular weight standards (BioVentures). The raw capillary electrophoresis data was processed using Attagraph software (Attagene).", "values": [
      {"smiles": "CC(C)C(=O)OCC(C)(C)C(OC(=O)C(C)C)C(C)C", "note": "(stereo not given)", "outcome": "inactive"},
      {"smiles": "O=C(O)C(F)(F)C(F)(F)C(F)(F)C(F)(F)C(F)(F)C(F)(F)C(F)(F)C(F)(F)C(F)(F)F", "outcome": "inactive"},
      {"smiles": "CCC(=O)O[C@H]1CC[C@H]2[C@@H]3CCC4=CC(=O)CC[C@]4(C)[C@H]3CC[C@]12C", "outcome": "inactive"},
      {"smiles": "O=S(=O)(O)C(F)(F)C(F)(F)C(F)(F)C(F)(F)C(F)(F)C(F)(F)F", "outcome": "inactive"},
      {"smiles": "Cc1cc2c3c(c1)C(c1ccccc1)=N[C@@H](NC(=O)c1ccncc1)C(=O)N3CC2", "outcome": "inactive"},
      {"smiles": "O=C(NC(=O)c1cc(F)c(F)cc1Cl)Nc1cc(F)ccc1N1CCC(C(=O)O)CC1", "outcome": "inactive"},
      {"smiles": "O=C(O)C(F)(F)C(F)(F)C(F)(F)C(F)(F)C(F)(F)C(F)(F)C(F)(F)C(F)(F)F", "outcome": "inactive"},
      {"smiles": "O=S(=O)(O)C(F)(F)C(F)(F)C(F)(F)C(F)(F)F", "outcome": "inactive"},
      {"smiles": "OCC(O)CO", "outcome": "inactive"},
      {"smiles": "Cc1cc(-c2ccc(N)c(C)c2)ccc1N", "outcome": "inactive"},
      {"smiles": "Cc1cc(O)ccc1Cl", "outcome": "inactive"},
      {"smiles": "CCC(C)(c1ccc(O)cc1)c1ccc(O)cc1", "outcome": "inactive"},
      {"smiles": "N#Cc1ccc(N(CC(N)=O)CC(F)(F)F)cc1C(F)(F)F", "outcome": "inactive"},
      {"smiles": "C1CC2OC2CC1C1CO1", "note": "(stereo not given)", "outcome": "inactive"},
      {"smiles": "O=NN(c1ccccc1)c1ccccc1", "outcome": "inactive"},
      {"smiles": "CCCCCCCCCC[N+](C)(C)CCCCCCCCCC", "outcome": "inactive"},
      {"smiles": "CN(C)CCO", "outcome": "inactive"},
      {"smiles": "CC(C)(O)C(=O)Nc1ccc([N+](=O)[O-])c(C(F)(F)F)c1", "outcome": "inactive"},
      {"smiles": "CCCN(CCC)N=O", "outcome": "inactive"},
      {"smiles": "Clc1ccc(Cl)cc1", "outcome": "inactive"},
      {"smiles": "C[C@]12CCC(=O)C=C1CC[C@@H]1[C@@H]2CC[C@]2(C)C(=O)CC[C@@H]12", "outcome": "inactive"},
      {"smiles": "CCC(C)(CC)c1cc(NC(=O)c2c(OC)cccc2OC)on1", "outcome": "inactive"},
      {"smiles": "NS(=O)(=O)C(F)(F)C(F)(F)C(F)(F)C(F)(F)C(F)(F)C(F)(F)C(F)(F)C(F)(F)F", "outcome": "inactive"},
      {"smiles": "C[C@]12CCC(=O)C=C1CC[C@@H]1[C@@H]2CC[C@@]2(C)[C@H]1CC[C@]2(C)O", "outcome": "inactive"},
      {"smiles": "Sc1ccccc1", "outcome": "inactive"}
    ]}
  ]
}
